# Over roughly 9,900 sequences, “r (bound/input frequency ratio)” has its median near 0.7; the highest 2% begin near 6.5. Many of the other results were omitted from the sample, so the highest values are more common in it than they were.
# B1: ENSMUSG00000042529.274|Kcnj12 (ssRNA)
# RNA: GGGAGUUCUACAGUCCGACGAUCGCUUCGAUAUCCGCAUGCUAGUGUGCUUACCUGCCACUCACCUCUCUAUCUAGUUGUCGAGUCUAGGGAAGGGCAGAGGGUGGGUCCUGGCCACUGGGUGCCACUGUGGGAGCCGGGGCACCUGUCAUUCUUUCUGAGUAGGUGGGCCUGUAUCCAGAGCAGGGUCUAGGGGCUCCUGCUCCCGGCUCAUCUCAGUGGCCUGAAGCAUUCAAAACUCUAGCCAGCCCCAUCCUCCUCCCUGCCAGAAUGGUCCAGUCCCUGGGCCCUGCUGGAGAGCAGCCUCUUGCGGUCGCACUAGUGUGGAAUUCUCGGGUGUCAAGG
# B2: ENSMUSG00000004113.47|Cacna1b (ssRNA)
# RNA: GGGAGUUCUACAGUCCGACGAUCGCUUCGAUAUCCGCAUGCUAGCUAUCACUGCACUUUGGGACUCAGCACUGGCGUCCGGGCGCGGCACAGCUACCACCACCCCGAUCAGGACCACUGGUGCUAGCUGCACCACGACCACCCAUGUACCAGCUCCAUGGGUGAGGGUUCCAGUUGAUGAGUUUUAUCAUCCGCUCUGGGCUGUGGGGUCACAGCCCUGGGAGGAGGGCCCUCACAUCUCGGCCUCUGUGGUGGAGGCUCCUGCUUCCCUCCCUCCCUCCCUUUUACACUGGAUAGACUAAUACUCUUGCGGUCGCACUAGUGUGGAAUUCUCGGGUGUCAAGG
# B3: ENSMUSG00000004113.89|Cacna1b|48:52;211:215;227:232 (ssRNA)
# RNA: GGGAGUUCUACAGUCCGACGAUCGCUUCGAUAUCCGCAUGCUAGACUAAUAAAGCCCUUUCUUAGAGGGACAUGGUUCUCUCUAUCCUCCACACAACUGCCUUCCUGGGUUCCAUGCCAGAUGUUGGAUCCUAAGCAGGAGGUAGCUGAGUUGAGAUGGACCCAGCAAAUCCAAAUCCUAUGUCAUGGCCUCCAGCAUCCAGGGUGGGUCCUUGGGACUUUUCUUAGGAGGGACUUUCUGAGCCUCGUGGAGACACACGUUUGUCCAAAACACACGCAUGGGAGAUAGGGUACCCCUGAAAGCCUCUUGCGGUCGCACUAGUGUGGAAUUCUCGGGUGUCAAGG
# B4: ENSMUSG00000058297.451|Spock2 (ssRNA)
# RNA: GGGAGUUCUACAGUCCGACGAUCGCUUCGAUAUCCGCAUGCUAAGCAAGCUUCGUGUUUCCUCAGGAGCAAGGUCACACAGGUCAGAUUAUUGUCGGUCCUGCGGGCCUCAUCCUUGAAUAAGCUGCCUGCCCAGUUCCUCCAUCCGUGUUCCUGCCUGCUCCCGUUCCCUUGUUGCGGGCAGGAGAGGUAGGGCUGUGUUGGAAAGAGUUCAACCAAAUUACGGCAGCACCACAUCUUGCCGAGCCCUGGAGCUGCCCUACUAAGAGCCUCCUUAGCCCUGGGUGCUGGGAAGGAUGGUGUACUCUUGCGGUCGCACUAGUGUGGAAUUCUCGGGUGUCAAGG
# Target: TDP-43 (Homo sapiens, UniProt Q13148 1-414)
# Sequence (Q13148 whole entry): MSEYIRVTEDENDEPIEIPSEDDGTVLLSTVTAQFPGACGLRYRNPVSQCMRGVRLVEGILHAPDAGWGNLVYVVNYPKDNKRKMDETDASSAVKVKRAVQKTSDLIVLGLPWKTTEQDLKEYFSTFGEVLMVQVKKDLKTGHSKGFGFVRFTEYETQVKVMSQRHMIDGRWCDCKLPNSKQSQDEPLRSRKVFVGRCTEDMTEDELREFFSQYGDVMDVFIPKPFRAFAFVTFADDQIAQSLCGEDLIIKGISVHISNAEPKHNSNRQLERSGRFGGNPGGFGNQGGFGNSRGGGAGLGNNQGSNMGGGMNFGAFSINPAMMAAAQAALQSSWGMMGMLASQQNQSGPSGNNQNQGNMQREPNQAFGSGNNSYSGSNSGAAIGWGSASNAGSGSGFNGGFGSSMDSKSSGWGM
# Assay: RNA Bind-n-Seq with designed 260-mer pool; 25 mM Tris-HCl, 150 mM KCl, 3 mM MgCl2, BSA (printed 500 mg/mL), 20 units/mL SUPERase IN; pH not stated; 500 nM RNA pool, 1 h, 4 C; TDP-43 5, 50, 500 nM; high values mean tight binding
# Settings: protein: recombinant; tags: SBP (GST cleaved off with PreScission; pGEX-GST-SBP)
# Summary of the method: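 The incubation lasted 1 h at 4 °C and used 500 nM of an in vitro-transcribed 260-nt 3′ UTR oligo pool with recombinant SBP-tagged TDP-43 at 5, 50 or 500 nM immobilized on streptavidin beads. It took place in 25 mM Tris-HCl, 150 mM KCl, 3 mM MgCl2, BSA and SUPERase IN. Bound RNA was washed, eluted with biotin, converted to cDNA, PCR-amplified and sequenced to give R, each oligo's normalized abundance in the bound sample divided by that in input. Two independent protein batches provided the duplicates.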
row,Binder,binding signal
1,B1,0.622 R (bound/input frequency ratio)
2,B2,0.27 R (bound/input frequency ratio)
3,B3,0.504 R (bound/input frequency ratio)
4,B4,0.383 R (bound/input frequency ratio)

# Reference: publication PMC12864922, “TDP-43 directly inhibits mRNA accumulation in neurites through modulation of mRNA stability”
